Assay results reported in PubChem BioAssay (NCATS).
Where “and” joins values, the source holds several entries; their conditions need not be identical. Equal values may be shown once. Records with an inconclusive call do not appear. Calls of active or inactive are those of the source. Unless noted, the call rests on the fitted dose curve; in most records, active means well fitted curve in the direction sought with a large enough effect; inconclusive means small, poorly fitted or top-dose-only effect, or another doubt; inactive means no such curve, though single readings can be large; an effect the other way counts as inactive or inconclusive.

Columns and labels:
[1] = molecular target: Thyroid hormone receptor beta (Homo sapiens) (UniProt P10828); assay: qHTS assay for small molecule antagonists of thyroid hormone receptor beta signaling (AID 588547; active means well fitted inhibition curve with a large enough effect in the signal ratio, with a control signal flat, not every such curve was filed as active; the % refers to the signal ratio;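 further: cells stimulated with 0.4 nM T3 agonist during compound exposure; on the % scale 0 is the no-effect control and ±100 the full control effect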); conditions: TR-UAS-bla HEK293, beta-lactamase ratio, antagonist mode, 18 h
Summary of the method: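 TR-UAS-bla GripTite HEK293 cells in 2% charcoal/dextran FBS medium were preincubated 4 h at 37 C, given compound (0.59 nM to 92 uM) plus 0.4 nM T3 (final) for 18 h, then CCF4 for 2 h at RT; Hill fit gave IC50.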

[2] = molecular target: Voltage-gated inwardly rectifying potassium channel KCNH2 (Homo sapiens) (UniProt Q12809); assay: qHTS Assay for Small Molecule Inhibitors of the Human hERG Channel Activity (AID 588834); conditions: U2OS BacMam hERG, FluxOR thallium flux fluorescence; series mostly up to 46.1 µM;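 further: U2OS cells transduced with hERG by BacMam; top concentration of the series differs between compounds; on the % scale 0 is the no-effect control and ±100 the full control effect; lower thallium flux fluorescence means stronger hERG block; nearly all actives have a fitted effect of over 50% in size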
Summary of the method: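 Cells were infected with hERG-BacMam virus for 4 hrs at room temperature, grown overnight, then seeded at 2000/well. After dye loading and roughly 10 min compound treatment, thallium influx was triggered and fluorescence recorded.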

[3] = molecular target: Luciferin 4-monooxygenase (Photinus pyralis) (UniProt P08659); assay: Biochemical firefly luciferase enzyme assay for NPC (AID 624030);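 further: purified P. pyralis luciferase at 10 nM with luciferin and ATP substrate; 0% = DMSO and -100% = full luciferase inhibition by PTC124 control; nearly all actives have a fitted effect of over 70% in size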; conditions: purified P. pyralis luciferase, luminescence, 5 min; series mostly up to 58.6 µM
Summary of the method: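 Counter-screen for direct inhibition of the luciferase enzyme by approved-drug library compounds, run at 10 nM enzyme in 50 mM Tris acetate (final). Luminescence was read within 5 min of enzyme-buffer addition and normalized to PTC124 versus DMSO (0%).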

[4] = S16 Schwann cell viability assay (CellTiter-Glo assay) (AID 624031); conditions: S16 rat Schwann cells viability, 24 h; series mostly up to 57.5 µM;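 further: cellular ATP luminescence as a viability measure; plate controls were DMSO-treated cells for no effect and cell-free wells for full effect; nearly all actives have a fitted effect of over 70% in size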
Summary of the method: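 Native S16 rat Schwann cells in DMEM/10% FBS without phenol red were incubated overnight, then exposed to compounds for 24 h at 37 °C/5% CO2. Viability was read as ATP luminescence (CellTiter-Glo), normalized to no-cell wells and DMSO (0%).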

[5] = S16 Schwann cell PMP22 intronic element firefly luciferase assay (AID 624032); conditions: S16 rat Schwann cells, PMP22 element FLuc, 24 h; series mostly up to 57.5 µM;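 further: plate controls were DMSO for no effect and PTC124 positive control mean for full effect; nearly all actives have a fitted effect of over 30% in size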
Summary of the method: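 Rat S16 Schwann cells stably carrying a PMP22 intronic element-driven Fluc reporter were seeded overnight, then exposed to compounds for 24 h at 37 °C. Luminescence was normalized to PTC124 (positive control) and DMSO (0% activity).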

[6] = S16 Schwann cell PMP22 intronic element beta-lactamase assay (AID 624044; calls by dose curve;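 further: 0% = DMSO and -100% = potassium clavulanate positive control; nearly all actives have a fitted effect of over 15% in size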); conditions: S16 rat Schwann cells, PMP22 element beta-lactamase FRET, 24 h; ratio activity, negative = inhibition: at 38.3 µM (top of the series) unless noted
Summary of the method: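 Beta-lactamase reporter under a PMP22 intronic regulatory element in stable S16 rat Schwann cells; 24 h compound exposure. 460 nm blue signal normalized between DMSO (0%) and potassium clavulanate, with 535 nm FRET tracking viability; curves classed by r2 and response.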

Voltage-gated inwardly rectifying potassium channel KCNH2 (Homo sapiens), sequence (Q12809 whole entry, looked up): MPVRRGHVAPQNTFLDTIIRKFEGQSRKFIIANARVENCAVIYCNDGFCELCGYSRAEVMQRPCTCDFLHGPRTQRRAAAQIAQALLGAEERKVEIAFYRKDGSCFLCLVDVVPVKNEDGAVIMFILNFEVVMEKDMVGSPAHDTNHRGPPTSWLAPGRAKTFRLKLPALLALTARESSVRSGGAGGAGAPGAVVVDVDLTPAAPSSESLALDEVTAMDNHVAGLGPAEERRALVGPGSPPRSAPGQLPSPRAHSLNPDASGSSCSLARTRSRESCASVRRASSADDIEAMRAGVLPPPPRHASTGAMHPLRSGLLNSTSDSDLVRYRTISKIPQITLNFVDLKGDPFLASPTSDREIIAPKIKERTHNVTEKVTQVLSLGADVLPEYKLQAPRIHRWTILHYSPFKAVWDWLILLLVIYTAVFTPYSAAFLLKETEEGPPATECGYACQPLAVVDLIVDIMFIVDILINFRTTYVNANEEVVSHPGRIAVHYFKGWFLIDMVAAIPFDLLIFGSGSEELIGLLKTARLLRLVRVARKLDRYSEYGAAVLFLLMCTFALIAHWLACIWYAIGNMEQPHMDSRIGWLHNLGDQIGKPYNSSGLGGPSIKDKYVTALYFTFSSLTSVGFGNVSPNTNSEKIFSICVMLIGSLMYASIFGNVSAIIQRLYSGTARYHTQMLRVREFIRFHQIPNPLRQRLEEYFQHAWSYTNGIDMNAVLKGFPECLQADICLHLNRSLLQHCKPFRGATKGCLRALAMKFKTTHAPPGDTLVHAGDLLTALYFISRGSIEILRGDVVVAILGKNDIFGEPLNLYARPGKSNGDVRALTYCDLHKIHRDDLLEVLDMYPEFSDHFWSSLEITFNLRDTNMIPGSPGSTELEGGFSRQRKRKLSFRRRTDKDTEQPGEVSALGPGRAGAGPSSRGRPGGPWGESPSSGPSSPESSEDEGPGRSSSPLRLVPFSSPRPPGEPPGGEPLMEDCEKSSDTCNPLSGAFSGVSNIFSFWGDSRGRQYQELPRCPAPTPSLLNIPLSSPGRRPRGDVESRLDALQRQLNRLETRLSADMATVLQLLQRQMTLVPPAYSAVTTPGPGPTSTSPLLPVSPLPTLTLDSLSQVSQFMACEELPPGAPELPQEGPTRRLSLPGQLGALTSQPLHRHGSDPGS
Thyroid hormone receptor beta (Homo sapiens), sequence (P10828 whole entry, looked up): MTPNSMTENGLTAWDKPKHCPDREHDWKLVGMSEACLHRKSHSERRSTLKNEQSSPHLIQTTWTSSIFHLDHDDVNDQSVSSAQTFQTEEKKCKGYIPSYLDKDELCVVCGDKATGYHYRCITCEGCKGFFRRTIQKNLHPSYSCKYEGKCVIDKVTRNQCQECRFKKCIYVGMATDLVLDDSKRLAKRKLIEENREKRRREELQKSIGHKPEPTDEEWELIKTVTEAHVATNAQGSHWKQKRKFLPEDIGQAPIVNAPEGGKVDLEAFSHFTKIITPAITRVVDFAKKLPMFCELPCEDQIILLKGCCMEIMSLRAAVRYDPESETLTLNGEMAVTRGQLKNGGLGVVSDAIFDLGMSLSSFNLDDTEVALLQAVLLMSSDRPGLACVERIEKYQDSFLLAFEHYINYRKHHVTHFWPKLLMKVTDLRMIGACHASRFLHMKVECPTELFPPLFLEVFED
Luciferin 4-monooxygenase (Photinus pyralis), sequence (P08659 whole entry, looked up): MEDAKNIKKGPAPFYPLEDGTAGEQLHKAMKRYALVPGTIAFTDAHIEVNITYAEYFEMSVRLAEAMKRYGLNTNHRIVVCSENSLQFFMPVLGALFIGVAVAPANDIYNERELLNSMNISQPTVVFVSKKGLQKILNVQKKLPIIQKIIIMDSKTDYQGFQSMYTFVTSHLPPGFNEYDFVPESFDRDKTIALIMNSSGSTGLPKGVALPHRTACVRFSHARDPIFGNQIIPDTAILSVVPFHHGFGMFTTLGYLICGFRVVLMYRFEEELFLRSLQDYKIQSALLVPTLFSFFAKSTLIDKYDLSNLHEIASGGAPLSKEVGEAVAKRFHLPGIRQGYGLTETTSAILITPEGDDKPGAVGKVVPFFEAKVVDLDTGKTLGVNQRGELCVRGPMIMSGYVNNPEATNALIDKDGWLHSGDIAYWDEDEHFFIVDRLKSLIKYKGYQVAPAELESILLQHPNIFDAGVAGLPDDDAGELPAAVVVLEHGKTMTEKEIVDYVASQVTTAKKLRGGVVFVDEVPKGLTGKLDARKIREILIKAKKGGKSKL

Nc1ncnc2c1ncn2[C@H]1CC[C@@H](CO)O1
inactive: activity change % (negative = inhibition) [1] -11% and 4.8% | Potency [2] | Potency [3] | Potency [4] | Potency [5]

CC[C@H]1OC(=O)[C@H](C)[C@@H](O[C@H]2C[C@@](C)(OC)[C@@H](O)[C@H](C)O2)[C@H](C)[C@@H](O[C@@H]2O[C@H](C)C[C@H](N(C)C)[C@H]2O)[C@](C)(O)C[C@@H](C)CN(C)[C@H](C)[C@@H](O)[C@]1(C)O
inactive: activity change % (negative = inhibition) [1] -2.15% | Potency [2] | Potency [3] | Potency [4] | Potency [5] | ratio activity, negative = inhibition [6] -5.31%

O=P(O)(O)O
inactive: activity change % (negative = inhibition) [1] -9.56% | Potency [2] | Potency [3] | Potency [4] | Potency [5] | ratio activity, negative = inhibition [6] 2.1%

O=C(OCc1ccccc1)c1ccc(O)cc1
inactive: activity change % (negative = inhibition) [1] 27.2% | Potency [2] | Potency [4] | Potency [5] | ratio activity, negative = inhibition [6] -2.42%

C[C@H](CCC(=O)O)[C@H]1CC[C@H]2[C@@H]3[C@H](O)C[C@@H]4C[C@H](O)CC[C@]4(C)[C@H]3C[C@H](O)[C@]12C
inactive: activity change % (negative = inhibition) [1] 5.64% | Potency [2]

NCCO/C=C/[C@H](N)C(=O)O
inactive: activity change % (negative = inhibition) [1] 19.7% | Potency [2] | Potency [3] | Potency [4] | Potency [5] | ratio activity, negative = inhibition [6] 0.236%

C/C=C/C=C/C(=O)O
inactive: activity change % (negative = inhibition) [1] 1.05% | Potency [2] | Potency [3] | Potency [4] | Potency [5]

ClC(Cl)Cl
inactive: activity change % (negative = inhibition) [1] -7.48% | Potency [2] | Potency [4] | Potency [5] | ratio activity, negative = inhibition [6] 4.84%

OC[C@H]1O[C@@H]2O[C@H]3[C@H](O)[C@@H](O)[C@@H](O[C@H]4[C@H](O)[C@@H](O)[C@@H](O[C@H]5[C@H](O)[C@@H](O)[C@@H](O[C@H]6[C@H](O)[C@@H](O)[C@@H](O[C@H]7[C@H](O)[C@@H](O)[C@@H](O[C@H]1[C@H](O)[C@H]2O)O[C@@H]7CO)O[C@@H]6CO)O[C@@H]5CO)O[C@@H]4CO)O[C@@H]3CO
inactive: activity change % (negative = inhibition) [1] 12.7% and -5.44% | Potency [2] | Potency [3] | Potency [4] | Potency [5] | ratio activity, negative = inhibition [6] 1.18%
